# Screening data: PubChem, National Center for Advancing Translational Sciences (NCATS)
# IL-1B inflam inh – qHTS for Inhibitors of Inflammasome Signaling: IL-1-beta AlphaLISA Primary Screen; THP-1 LPS/ATP IL-1B secretion, AlphaLISA, 16 h; stronger effect = lower value; AID 743279, 2014; activity change, % at 57.5 µM; 360,000 compounds, 4.7% hits; in the data active = activity change below about -50%; inconclusive = mostly about -30% to -49%
#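 THP-1 cells pretreated 1 hr with compounds (up to 57.5 uM final), then stimulated with LPS (250 ng/mL final) plus ATP (1.25 mM final); secreted IL-1B measured by AlphaLISA after 16 hr, decreased signal indicating inhibition.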
# TDP1 cell CPT – qHTS for Inhibitors of human tyrosyl-DNA phosphodiesterase 1 (TDP1): qHTS in cells in presence of CPT. chicken DT40 Tdp1-/-;hTDP1 cells + 20 nM CPT, ATP luminescence, 48 h. Potency, µM (top dose mostly 46.2 µM), for the others: at the highest dose activity change, negative = growth inhibition, usual class: inhibitors. 420,000 compounds, 12% hits. AID 686979, 2013; note: potency is the fitted concentration of half-maximal effect; nearly all actives have a fitted effect of over 55% in size
#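 Chicken DT40 Tdp1-/- cells complemented with human TDP1, 400 cells/well, exposed to compounds plus 20 nM camptothecin for at least 48 h at 37 C; viability read as ATP content by CellTiter-Glo luminescence.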
# ELG1 DNA repair – qHTS screen for small molecules that inhibit ELG1-dependent DNA repair in human embryonic kidney (HEK293T) cells expressing luciferase-tagged ELG1 | HEK293T ELG1-luciferase reporter, luminescence, 16 h; DNA damage induced by 5-fluorouridine | Potency, µM (titrated, usually from 46.1 µM), for inactives: at the highest dose activity change, negative = inhibition, hits mostly inhibitors | 330,000 compounds, 2.3% hits | AID 504467, 2011; note: potency is the fitted concentration of half-maximal effect; nearly all actives have a fitted effect of over 55% in size
#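 In this reporter screen, reduction of luminescence relative to DMSO vehicle indicated activity. Compounds and 5-fluorouridine were added together to 2,000 cells per well, incubated for 16 hr at 37 °C, then developed with ONE-Glo.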
# TDP1 cell noCPT – qHTS for Inhibitors of human tyrosyl-DNA phosphodiesterase 1 (TDP1): qHTS in cells in absence of CPT; Potency, µM (titrated, usually from 46.2 µM), without a hit: at the highest dose activity change, negative = growth inhibition, most hits filed as inhibitors; DT40 Tdp1-/- hTDP1 cells, no CPT, ATP luminescence, 48 h; 420,000 compounds, 15% hits; note: potency is the fitted concentration of half-maximal effect; nearly all actives have a fitted effect of over 55% in size
#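 Cells were dispensed at 400 per well, compounds added by pin tool, plates incubated ≥48 hr at 37 °C, then CellTiter-Glo added for 30 min at room temperature before luminescence reading. Line: DT40 Tdp1-/- complemented with hTDP1; camptothecin omitted.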
# Giardia kill – Small Molecules that selectively kill Giardia lamblia: qHTS | AID 540267, 2011 | Giardia lamblia trophozoite viability | activity change, % at 7.66 µM, hits read low | 340,000 compounds, 0.15% hits; in the data active = activity change below about -80%; inconclusive = between about -30% and that limit;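 note: parasites exposed to compound for two days anaerobically before the ATP read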
#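 Giardia lamblia trophozoites (100 cells/well) were incubated with compounds for 48 h at 37 deg C under anaerobic conditions. Viability was read as ATP content by one-step luminescence after 15-30 min at room temperature.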
# TDP1 block – qHTS Assay for Inhibitors of Tyrosyl-DNA Phosphodiesterase (TDP1). Tyrosyl-DNA phosphodiesterase 1 (Homo sapiens), Q9NUW8. Potency, µM (series often up to 130 µM), for inactives: top-dose activity change, negative = inhibition, actives largely listed as inhibitors. 350,000 compounds, 0.28% hits. AID 485290, 2010. recombinant TDP1, AlphaScreen DNA substrate cleavage; note: potency is the fitted concentration of half-maximal effect; nearly all actives have a fitted effect of over 40% in size
# Target sequence (Q9NUW8 whole entry, looked up): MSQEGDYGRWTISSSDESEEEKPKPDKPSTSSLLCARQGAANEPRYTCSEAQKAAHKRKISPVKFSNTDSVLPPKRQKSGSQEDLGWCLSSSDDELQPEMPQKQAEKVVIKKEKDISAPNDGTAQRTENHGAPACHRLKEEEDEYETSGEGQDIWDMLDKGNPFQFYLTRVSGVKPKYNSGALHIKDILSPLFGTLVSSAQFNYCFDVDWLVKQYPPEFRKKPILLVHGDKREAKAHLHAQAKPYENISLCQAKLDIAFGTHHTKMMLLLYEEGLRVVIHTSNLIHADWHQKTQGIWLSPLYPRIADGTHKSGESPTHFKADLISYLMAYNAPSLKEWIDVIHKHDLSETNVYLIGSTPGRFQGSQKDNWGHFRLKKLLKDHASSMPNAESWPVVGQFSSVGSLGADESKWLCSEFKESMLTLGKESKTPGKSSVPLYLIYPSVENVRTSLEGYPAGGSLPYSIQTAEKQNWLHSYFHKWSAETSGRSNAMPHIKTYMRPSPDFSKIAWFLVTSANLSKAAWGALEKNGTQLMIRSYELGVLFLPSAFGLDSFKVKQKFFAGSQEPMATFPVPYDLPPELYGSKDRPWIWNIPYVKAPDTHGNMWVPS
#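 Signal: AlphaScreen proximity between streptavidin donor and anti-FITC acceptor beads on intact substrate. Reaction: Tdp1 1 nM, substrate 15 nM final, 5 min RT after 15 min compound preincubation.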
# Starred values were filed as active, the others as inactive; ? = inconclusive; · = no result given; [ ] = another dose, or the depositor's remark. An excerpt weighted towards active compounds, which were near 19% of everything screened. Unless noted, calls come from the whole dose curve; as a rule, active = well fitted curve in the direction sought with a large enough effect; inconclusive = small, poorly fitted or top-dose-only effect, or another doubt; inactive = no such curve, though single readings can be large; an effect the other way counts as inactive or inconclusive. % is set by controls: 0 for no effect and ±100 for the full control effect.
SMILES,IL-1B inflam inh,TDP1 cell CPT,ELG1 DNA repair,TDP1 cell noCPT,Giardia kill,TDP1 block
Cc1ccc(-n2nc(C)c3c(C)c(CCC(=O)NCc4ccccc4)c(C)nc32)cc1,21,?,-8%,?,-2,2%
O=C(Nc1ccc(Nc2ccccc2)cc1)C(Cl)Cl,-89*,1.2µM*,-15%,1.8µM*,11,8%
Nc1nc2ncc(=O)[nH]c2c(=O)[nH]1,·,-1%,·,15µM*,·,9%[56.1 µM]
CN1CCN(C(c2ccc(F)cc2)c2nnnn2Cc2cccs2)CC1 (centres undefined),?,-10%,-1%,-23%,-8,-2%
O=C(NCc1noc2ccccc12)Nc1ccc(F)cc1F,·,16µM*,·,-69%,·,-4%
CCCCCCCCCC[n+]1cc(Br)cc(Br)c1,·,0.79µM*,·,0.45µM*,·,·
CC(C)c1cc(C(F)(F)F)n2nc(C(=O)Nc3ccc(-n4cnnn4)cc3)cc2n1,-13,0%,0%,18%,15,·
O=C(NCC(c1cccnc1)N1CCN(c2ccccc2F)CC1)C(=O)Nc1ccc(F)cc1F (centres undefined),·,?,·,15µM*,·,6%
CN(C)c1ccc(/C=C/c2ccnc3ccccc23)cc1N,·,2.8µM*,·,2.5µM*,·,·
Cc1ccc(-n2nc3c(N4CCC(C(=O)NCc5ccccc5C)CC4)nnc(C)c3c2C)cc1,-92*,13µM*,-7%,?,10,-6%
CC(=O)Nc1ccc(NC(=O)CN2C(=O)CCc3cc(S(=O)(=O)N4CCCCC4)ccc32)cc1,·,-4%,·,-18%,·,1%
CCc1ccc(OCC(=O)N/N=C(\C)c2ccc(O)cc2O)cc1,74,7.3µM*,?,2.6µM*,-14,8%
COc1ccccc1CNC(=O)C1CCCN(S(=O)(=O)c2ccc3c(c2)C(C)(C)C(=O)N3C)C1 (centres undefined),4,?,-23%,15µM*,-3,·
COc1ccc(S(=O)(=O)N[C@H]2CC[C@H](CCNC(=O)c3ccccc3F)O[C@@H]2CO)cc1,-77*,-26%,·,-14%,·,·
CC(Nc1nc(N2CCCCC2)nc2ccccc12)c1ccccc1 (centres undefined),?,?,?,23µM*,7,-1%
COc1ccc(CC(=O)NCc2nc3cccnc3n2Cc2ccc(F)cc2)cc1OC,·,-30%,·,?,·,9%
CCOc1c(Br)cc(C2CC(=O)Nc3cc4c(cc32)OCO4)cc1OC (centres undefined),·,2.9µM*,·,4.6µM*,·,2%
CC(=O)Nc1cccc(NC(=O)Nc2ccc(C)c(Cl)c2)c1,-15,-3%,?,-22%,-27,-2%
CN(C)CCN(C(=O)c1ccc(S(=O)(=O)N(C)c2ccccc2)cc1)c1nc2cc3c(cc2s1)OCCO3,7,-13%,?,?,6,3%
CCN(Cc1ccccc1)S(=O)(=O)c1ccc(C(=O)N(CCCN(C)C)c2nc3ccc(F)cc3s2)cc1,-101*,?,-8%,-7%,-10,10%
CCN(CC)C(=O)NC(c1ccc(C)c(F)c1)C(Cl)(Cl)Cl (centres undefined),-4,16µM*,-12%,16µM*,-2,-1%
CN1C(=O)c2ccccc2Sc2ccc(NC(=O)COc3ccccc3)cc21,·,4.1µM*,·,2.9µM*,·,-13%
COc1cc(CCN2C(=O)c3cccc4cccc(c34)C2=O)c(S(=O)(=O)N2CCC(C)CC2)cc1OC,-4,26µM*,21µM*,2.6µM*,15,-1%
O=c1c2ccccc2[nH]c(=S)n1-c1cccc(S(=O)(=O)N2CCCC2)c1,92,?,-19%,?,-1,-3%
CCc1c(C)nc2[nH]nc(-c3ccccc3C)n2c1=O,-15,?,28%,15µM*,11,3%
SMILES,IL-1B inflam inh,TDP1 cell CPT,ELG1 DNA repair,TDP1 cell noCPT,Giardia kill,TDP1 block
CC(C)[C@H](N)c1cn([C@@H](CC(N)=O)C(=O)N2CCNCC2)nn1,11,13%,14%,8%,-11,·
COc1cc(CC(=O)NCC2CCCCC2)cc(OC)c1OC,18,-8%,-12%,1%,?,·
CCOC(=O)OCC1OC(c2ccccc2)C=CC1Oc1ccc(F)cc1C (centres undefined),·,·,·,·,·,2%[21 µM]
Cc1ccc(C(=O)c2cn(Cc3ccccc3)c3nc(C)ccc3c2=O)cc1,·,?,·,?,·,6%
CCN(Cc1ccccc1)S(=O)(=O)c1cc(C(=O)NC2CCCCCC2)ccc1OC,-15,23µM*,?,?,-4,5%
Cc1ccccc1-c1cc(C(=O)NCc2ccc3c(c2)OCO3)n(CC2CC(c3cccnc3)=NO2)n1 (centres undefined),2,?,?,?,21,2%
CC(C)(C)c1ccc(OCCCC(=O)Nc2nnc(C3CC3)s2)cc1,22,?,·,10µM*,·,·
CCOC(=O)c1c(NC(=O)/C=C/C(=O)O)sc(C)c1-c1ccc(C)c(C)c1,-95*,?,-9%,?,14,3%
C[C@H]1CN([C@@H](C)CO)C(=O)CCCn2cc(nn2)CO[C@@H]1CN(C)C(=O)Nc1ccc(F)cc1,4,-21%,·,9%,·,·
COC(=O)c1c(NC(=O)CN2C(=O)NC3(CCC(C(C)(C)C)CC3)C2=O)sc2c1CCCCC2 (centres undefined),17,-29%,-3%,?,-14,3%
C[C@H](CO)N1C[C@H](C)[C@@H](CN(C)S(=O)(=O)c2cccs2)Oc2c(NC(=O)Nc3ccccc3)cccc2C1=O,-10,-9%,-1%,5%,21,1%
Cc1ccc(C(=O)NC(=S)NNC(=O)c2ccccc2O)cc1,67,?,31%,?,10,·
CCc1c(C)sc2c1CCN(C(=O)Nc1ccccc1C(=O)OC)C2c1ccc(F)cc1 (centres undefined),·,?,·,?,·,1%
COc1ccc2sc(N(CCCN(C)C)C(=O)c3ccc(C(=O)c4ccccc4)cc3)nc2c1,-88*,16µM*,-8%,?,27,2%
Cc1ccc(S(=O)(=O)c2c(C)cc(C)nc2Oc2cccc(C)c2C)cc1,-8,?,-3%,18µM*,-18,4%
COc1ccc(Nc2ccnc(Nc3ccc(OC)cc3)n2)cc1,-99*,2.6µM*,?,2.6µM*,-4,6%
